Data published in PubChem BioAssay AID1626 (SRMLSC, 2009).
The whole screen tested about 220,000 compounds, of which about 2,000 (0.91%) were called active. About 2% were inconclusive and are not listed. No stated cut-off is given here; in the data, inconclusive means inhibition above about 80% without an active follow-up result; inactive means below that; test concentration not stated here. These entries were drawn from the full list. Entries with a potency or affinity are not part of this list.

Assay: M. tuberculosis H37Rv growth inhibitors, H37Rv strain (AID 1626);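 further: bacteria incubated seven days before Alamar blue readout; 0% = bacteria only wells and 100% = bacteria with antibiotic wells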
Conditions: active compounds read high, concentration not given here

SMILES	inhibition
c1ccc(CNC2=NCCCCC2)cc1	-3.52% (inactive)
COCCN(CC(=O)NC1CCCCC1)C(=O)CSc1nc2ccccc2o1	-4.79% (inactive)
CC(C)N1C(=O)c2ccc(C(=O)O)cc2C1=O	2.62% (inactive)
CCOC(=O)C1=C(C)NC(=S)N(C=O)C1c1ccccc1 (stereo not given)	6.03% (inactive)
Cc1ccc(SCC(=O)NCc2cccnc2)cc1	-4.12% (inactive)
O=c1[nH]c2ccccc2c2nc3ccccn3c12	-1.5% (inactive)
O=c1[nH]c2ccccc2c(O)c1O	-3.51% (inactive)
Cc1ccc(-c2nc(CS(=O)CC(=O)NCc3ccccc3)c(C)o2)cc1 (stereo not given)	3.18% (inactive)
O=C(Nc1ccc(Nc2ccccc2)cc1)C1CC1	-4.99% (inactive)
O=C(Nc1ccc(N2CCOCC2)cc1)C1CC1	-4.12% (inactive)
COc1ccc(NC(=O)C2CCCO2)cc1 (stereo not given)	-10% (inactive)
O=C(Nc1ccc(Oc2ccc(NC(=O)C3CCCO3)cc2)cc1)C1CCCO1 (stereo not given)	-8.27% (inactive)
O=C(Nc1ccc(Cc2ccc(NC(=O)C3CC3)cc2)cc1)C1CC1	7.74% (inactive)
CS(=O)(=O)N1CCC(C(=O)Nc2ccc(Oc3ccccc3)cc2)CC1	2.66% (inactive)
O=C(CCc1n[nH]c(=O)[nH]c1=O)N1CCCCC1	-1.04% (inactive)
COc1cc(C(O)P(=O)(OCC(C)C)c2ccc(N(C)C)cc2)cc(OC)c1OC (stereo not given)	-2.15% (inactive)
CCCc1[nH]nc2c1C(c1ccc(OCCN3CCOCC3)c(OC)c1)C(C#N)=C(N)O2 (stereo not given)	-0.42% (inactive)
CC1CCCN(c2nc(-c3cccnc3)nc3scc(-c4ccccc4)c23)C1 (stereo not given)	10.2% (inactive)
CCC(CO)Nc1nc(CN2CCCCC2)nc2scc(-c3ccccc3)c12 (stereo not given)	7.81% (inactive)
CN1CCN(c2nc(-c3cccnc3)nc3scc(-c4ccccc4)c23)CC1	-0.01% (inactive)

SMILES	inhibition
OCC1CCCN(c2nc(CN3CCCCC3)nc3scc(-c4ccccc4)c23)C1 (stereo not given)	1.65% (inactive)
CCCn1nc(C(=O)Nc2nnc(CC)s2)c2ccccc2c1=O	-9.02% (inactive)
CC1CN(C(=O)N(C)C)CCN1C(=O)N(C)C (stereo not given)	-15.9% (inactive)
CC(=O)c1c(-c2ccc(Cl)cc2Cl)noc1C	2.75% (inactive)
COc1cc(NC(=O)c2ccc(OC)c([N+](=O)[O-])c2)ccc1NC(=O)c1ccco1	-4.07% (inactive)
COc1ccccc1NC(=S)N(Cc1ccco1)Cc1cc2cc(C)c(C)cc2[nH]c1=O	6.98% (inactive)
Cc1ccc(S(=O)(=O)Nc2nc3cc(C)c(C)cc3[nH]2)cc1	8.1% (inactive)
Cn1c(SCC(=O)N2CCCC2)nc2ccccc21	3.37% (inactive)
O=C(NCc1cccc(Cl)c1)c1cnn2c1NC(c1ccco1)CC2C(F)(F)F (stereo not given)	6.69% (inactive)
O=C(NCc1ccco1)c1cnn2c1NC(c1ccccc1)CC2C(F)(F)F (stereo not given)	2.86% (inactive)
Cc1c(CNC(=O)c2cnn3c2NC(c2ccccc2)CC3C(F)(F)F)cnn1C (stereo not given)	-9.25% (inactive)
O=C(NCc1ccco1)c1cc2n(n1)C(C(F)(F)F)CC(c1ccc(F)cc1)N2 (stereo not given)	42% (inactive)
O=C(NCc1ccco1)c1cc2n(n1)C(C(F)(F)F)CC(c1ccc(Br)cc1)N2 (stereo not given)	74.2% (inactive)
CCCn1cc(NC(=O)c2cc3n(n2)C(C(F)(F)F)CC(c2ccccc2)N3)cn1 (stereo not given)	0.85% (inactive)
O=C(O)c1cc2n(n1)C(C(F)(F)F)CC(c1ccccc1)N2 (stereo not given)	-8.1% (inactive)
Cc1nn(C)cc1CNC(=O)c1cnn2c1NC(c1ccc(Br)cc1)CC2C(F)(F)F (stereo not given)	3.8% (inactive)
Nc1nnc(CCCCCCCCCCc2nnc(N)s2)s1	-1.56% (inactive)
CC(C)(C)n1nc2c(c1NC(=O)COc1ccc(Cl)cc1)CS(=O)(=O)C2	1.01% (inactive)
CCN(C(=O)COC(=O)/C=C/c1ccc(S(=O)(=O)N2CCc3ccccc32)cc1)C1CCS(=O)(=O)C1 (stereo not given)	-3.11% (inactive)
Cc1c(Cl)cccc1S(=O)(=O)N1CCC(C(=O)NNC(=O)C2CC2)CC1	0.53% (inactive)

SMILES	inhibition
CCOC(=O)c1c(C)[nH]c(C(C)=O)c1C	-0.35% (inactive)
COC(=O)c1ccc(C2C(C(C)=O)=C(O)C(=O)N2CCO)cc1 (stereo not given)	-1.96% (inactive)
COc1cccc(NC(=O)N[C@@H](Cc2ccccc2)C(=O)O)c1	1.84% (inactive)
CN(C)c1ccnc(SCc2ccccc2Cl)c1C#N	11.8% (inactive)
Cc1ccc(C2CC(C(F)(F)F)n3ncc(C(N)=O)c3N2)cc1 (stereo not given)	-4.41% (inactive)
COc1cccc(C2CC(C(F)(F)F)n3ncc(C(=O)NCc4ccco4)c3N2)c1 (stereo not given)	3.27% (inactive)
Nc1nc(Cn2nnc(-c3ccccc3Cl)n2)nc(N2CCOCC2)n1	-0.22% (inactive)
COc1ccc(Cl)cc1C(=O)NNC(=O)CCNC(C)=O	-6.02% (inactive)
O=C1CS/C(=C/C(=O)c2ccccc2)N1	-2.65% (inactive)
Cc1ccc(C(=O)/C=C2/NC(=O)CS2)cc1	-4.36% (inactive)
COC(=O)CN1C(=S)N(c2ccc(OC)cc2)C(=O)/C1=C/c1cccs1	4.42% (inactive)
c1ccc(Cc2nnc(N3CCOCC3)c3ccccc23)cc1	-4.25% (inactive)
CN(C)S(=O)(=O)c1cc(C(=O)NCc2ccccc2)c(Cl)cc1Cl	-5.51% (inactive)
COc1ccc(CCN(C)C(=O)c2ccc(S(=O)(=O)NCc3ccco3)cc2)cc1OC	2.54% (inactive)
CC1=C2C3OC(=O)C(C)[C@@H]3CC[C@](C)(O)C2C2C3C4C5(C12)[C@H]1OC(=O)[C@@H](C)C1CC[C@]4(C)O[C@]5(C)[C@@H]3O (stereo not given in full)	17.2% (inactive)
Nc1ccc(-c2nc3ccc(N)cc3s2)cc1	-3.52% (inactive)
Cc1nc2cc3sc(C)nc3cc2s1	-1.33% (inactive)
CCc1ccccc1NC(=O)CSC1=C(C#N)C(c2ccc3c(c2)OCO3)C2=C(CCCC2=O)N1 (stereo not given)	4.73% (inactive)
CCN(CC)CCNc1nc2cc(OC)c(OC)cc2c2nc(-c3ccccc3)nn12	75% (inactive)
CCN(CC)CCCNc1nc2cc(OC)c(OC)cc2c2nc(-c3cccnc3)nn12	7.65% (inactive)
